Compounds with a hit are over-represented: about 21% of the library has one in this group of screens.
Pf growth 96h: P. falciparum growth inhibition at 96 hours | P. falciparum luciferase reporter growth, 96 h | Potency, µM (highest dose often 28.7 µM), without a hit: top-dose activity change, negative = inhibition, hits mostly inhibitors | 6.9% of 320,000 active | AID 504834; active = well fitted inhibition curve with a large enough effect; inconclusive = small, poorly fitted or top-dose-only effect, or another doubt; inactive = no such curve, though single readings can be large or run the other way; note: potency is the fitted concentration of half-maximal effect; % is set by controls: 0 for no effect and ±100 for the full control effect
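96 h incubation, 37 C, 5% CO2, of luciferase-reporter P. falciparum-infected RBCs (2% hematocrit, 0.05% parasitemia final) with test compounds; endpoint luminescence.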
Pf growth 48h: P. falciparum growth inhibition at 48 hours (one generation). P. falciparum luciferase growth in erythrocytes, 48 h. 5.9% of 310,000 active. Potency, µM (top dose mostly 28.7 µM), for inactives: at the top dose activity change, negative = inhibition, hits mostly inhibitors. AID 504832; active = well fitted inhibition curve with a large enough effect; inconclusive = small, poorly fitted or top-dose-only effect, or another doubt; inactive = no such curve, though single readings can be large or run the other way; note: potency is the fitted concentration of half-maximal effect; % is set by controls: 0 for no effect and ±100 for the full control effect
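Growth was read as firefly luciferase luminescence after a 48 h, 37 C, 5% CO2 exposure of compounds to reporter-bearing P. falciparum cultures (0.1% parasitemia, 2% hematocrit final) in Albumax-supplemented RPMI 1640.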
NS1 inh: influenza NS1 inhibition; Potency, µM (highest dose often 46.1 µM), for the others: top-dose activity, positive = more growth; 0.4% of 270,000 active; note: potency is the fitted concentration of half-maximal effect; actives are rising curves; nearly all actives have a fitted effect of over 50% in size
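OD600 was taken as the measure of yeast growth restored by compound in an NS1-expressing S. cerevisiae strain. Cells had been washed out of glucose medium and diluted 1:100 into galactose -URA medium, pH 6.0.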
CHX counter: counter-screen hit for Shiga toxin inhibitors, cycloheximide. cell reporter, cycloheximide protein synthesis inhibition counterscreen. 12% of 300,000 active. max response, %; in the data active = max response mostly above about 13%, no sharp cut-off; inactive = mostly below about 14%; note: read at 38.3 µM for the half of the compounds with a filed dose; 0% is about no effect
SARS PLpro yeast: inhibitors of SARS-CoV papain-like protease in yeast. S. cerevisiae expressing SARS-CoV PLpro, growth rescue. Potency, µM (top dose mostly 32.9 µM), without a hit: top-dose activity, positive = growth rescue, most hits filed as activators. 0.19% of 330,000 active; note: potency is the fitted concentration of half-maximal effect; 0% is about no effect; nearly all actives have a fitted effect of over 55% in size
Shiga toxin inh: blocks Shiga toxin action in Vero cells; Vero cells, Shiga toxin protein synthesis inhibition reporter; inhibition, % at 38.7 µM; 9.2% of 290,000 active; in the data active = inhibition mostly above about 28%, no sharp cut-off; inactive = mostly below about 43%; note: 0% is about no effect
Starred values were filed as active, the others as inactive; i = inactive; ? = inconclusive; / = no result shown; [ ] = dose if it differs, or a comment. Unless noted, calls come from the whole dose curve.

SMILES | Pf growth 96h | Pf growth 48h | NS1 inh | CHX counter | SARS PLpro yeast | Shiga toxin inh
COc1ccccc1/C=C/C=N/n1c(-c2ccncc2)n[nH]c1=S | 7.4µM* | -2% | 17% | -2 | 21% | -3
CC(C)OCCCN1CN(S(=O)(=O)c2cccs2)c2nc3ccccc3nc21 | 6% | -12% | -5% | 14* | -2% | 44
O=C(Nc1ccc(Cl)cc1)C1C2CCCCC21 (stereo not drawn) | 6% | 39% | 14% | 48* | / | 67*
Cc1ccc2nc(NCc3ccccc3)[nH]c2c1 | 1.2µM* | ? | -6% | 34* | -5% | 91*
NC(=O)c1ccsc1NC(=O)c1cc(=O)c2ccccc2o1 | 68% | 230% | 33% | 44* | -7% | 38
C[C@@H]1CCC(=O)N(CC[C@H](Sc2ccc(Br)cc2)c2ccccc2)CC1 | ? | ? | / | / | -4% | /
CC1(C)CC2CC(C)(CN2C(=O)COC(=O)c2cccc([N+](=O)[O-])c2)C1 (stereo not drawn) | / | / | / | / | 3% | /
Cc1ccc(CNc2nc(-c3cccnc3)nc3ccccc23)cc1 | ? | 6.6µM* | -88% | 8 | -17% | -2
O=C(NCc1cc([N+](=O)[O-])ccc1O)c1cccnc1Sc1ccccc1 | 12µM* | ? | -10% | -4 | -1% | -18
CC(C)CN(C(=O)c1cc2ccccc2o1)c1c(N)n(CC(C)C)c(=O)[nH]c1=O | -4% | 11% | 17% | 4 | 10% | -17
CCOc1ccc(/C=N/N(C)c2ccccc2)cc1OC | -30% | / | -10% | 25* | -3% | 64*
Cc1ccc(OCc2ccc(C(=O)Nc3nccs3)o2)cc1 | i | 0% | -8% | 4 | -1% | 30
Fc1ccc(CSc2nsc(SCc3ccc(F)cc3)n2)cc1 | / | 0% | 4% | 11 | -6% | -41
O=C(/C=C/Nc1ccc(F)c(F)c1)c1cccs1 | 10µM* | 241% | -21% | 40* | 11% | 53*
CC1CC(C)CN(C(=O)CCNC(=O)c2ccccc2Cl)C1 (stereo not drawn) | 0.47µM* | 0.93µM* | -23% | 2 | -3% | -12
CSc1nc(Cc2ccccc2)cc(=O)[nH]1 | -5% | 25% | -4% | -3 | 1% | -6
Cc1ccc(-c2nn(Cc3ccccc3)cc2C(=O)O)cc1 | 0% | 124% | 4% | 7 | 0% | 10
C/C(=N\NC(=S)NCc1ccccc1)c1ccco1 | ? | 7% | -9% | 19* | 0% | 37*
C=CCN1c2ccccc2[C@]23C[C@@H](C(=O)OC)N(C(=O)NCCC)C2=NC(C(=O)OC)=C(C(=O)OC)[C@H]13 | 4.1µM* | 3.3µM* | 11% | -3 | -1% | 7
CC#CC(=O)N1CCC(n2nccc2NC(=O)c2ccc3c(c2)OCO3)CC1 | ? | -16% | 3% | 23* | 2% | 72*
O=C(O)Cn1ncc2c1-c1ccoc1CC2 | -41% | / | 5% | -1 | ? | 10
Cc1cc(C)n2cc(CSc3nnnn3-c3ccccc3)nc2n1 | 8.3µM* | -22% | ? | 9 | -3% | 25
NC(=O)NNC(=S)Nc1cccc2ccccc12 | 0% | 23% | -4% | -1 | 1% | -20
COC(=O)c1sc2nc(N)c(C#N)cc2c1N | -14% | 57% | 27% | 30* | 17% | 73*
O=C(O)CSCC(=O)N1CCN(c2nc3cc(Cl)ccc3s2)CC1 | 28% | 0% | 0% | 8 | -1% | 28
SMILES | Pf growth 96h | Pf growth 48h | NS1 inh | CHX counter | SARS PLpro yeast | Shiga toxin inh
CN(C)S(=O)(=O)N1CCc2ccc(NC(=O)C3CCCO3)cc2C1 (stereo not drawn) | ? | -8% | 8% | 15 | -11% | -2
O=C(O)c1cccc2c1-c1ccccc1/C2=N\Nc1ccccc1 | -18% | 61% | -9% | 50* | -3% | 116*
COc1ccc(S(=O)(=O)N2CCCCCC2)cc1N(C)S(=O)(=O)c1ccc(Cl)cc1 | ? | ? | 30% | -2 | 1% | -6
Cc1c(C(=O)NCCCN2CCOCC2)sc2nc(-c3ccc(F)cc3)cn12 | ? | ? | -1% | 10 | 14% | 15
Cc1cccc(NC(=O)CN2CCN(C(=O)c3cncn3-c3ccc(F)cc3)CC2)c1C | ? | ? | / | / | 4% | /
O=C(Cn1nnc(-c2ccccc2F)n1)Nc1ccc(S(=O)(=O)NC2CCCC2)cc1 | -14% | ? | -2% | -4 | -3% | 24
O=C(Nc1ccc(SC(F)F)cc1)c1ccccc1F | 357% | i | / | 45* | -8% | 92*
N#Cc1nc(Cc2ccccc2)oc1NCc1cccnc1 | ? | ? | 5% | -1 | 19% | -6
Cc1ccc(CNC(=O)C2CCCN(S(=O)(=O)N3CC(C)CC(C)C3)C2)cc1 (stereo not drawn) | 5% | 11% | -6% | -4 | -2% | -2
C=CCc1c(C)c(C#N)c2nc3ccccc3n2c1N1CCCCC1 | 1.9µM* | ? | 0% | -2 | -2% | 6
O=C(CSc1nc(=O)n2ccccc2n1)N1CCCc2ccccc21 | ? | 0% | / | / | 1% | /
C/C(=N/NS(=O)(=O)c1ccc(C)cc1)c1c[nH]c2ccccc12 | 1.3µM* | 0% | -7% | -1 | -6% | -4
CCc1ccc(CN(C)C(=O)CCc2nc3ccccc3n(-c3ccc(OC)cc3)c2=O)cc1 | 13µM* | ? | / | 4 | -8% | -18
COc1cccc(Nc2nnc(SCC(=O)N3CCOCC3)s2)c1 | 64% | ? | -7% | 16* | -2% | 73
CC(Cc1ccco1)NC(=O)c1cccc(S(=O)(=O)N(C)C)c1 (stereo not drawn) | 134% | 118% | 3% | 30* | -1% | 67*
COc1ccc([C@@H]2[C@@H]3C(=O)N(C(C)(C)C)C(=O)[C@@H]3[C@]3(Cc4ccccc4)C(=O)N(c4ccc(C(F)(F)F)cc4)C(=O)N23)cc1 | 5.9µM* | ? | 27% | 10 | -4% | 43
COc1ccc(Cn2c(C)nc3c(c(=O)c4ccccc4n3C)c2=O)cc1 | ? | ? | 0% | 10 | 0% | 4
O=C(Nc1cccc(O)c1)C(Cc1ccccc1)N1C(=O)c2cccc3cccc(c23)C1=O (stereo not drawn) | ? | -14% | 21% | 0 | -5% | -7
CCOc1ccc(NC(=O)Cn2nnc(C(=O)NCc3ccc(OC)cc3)c2N)cc1 | 46% | 15% | 2% | -3 | -11% | -2
CSc1ccccc1NC(=O)CN(C)S(=O)(=O)c1ccc(F)cc1 | ? | / | 3% | -2 | -7% | -10
O=C(NCc1cccnc1)c1ccc(-c2cc3ccccc3oc2=O)cc1 | ? | 41% | 1% | 39* | 0% | 67*
N=c1oc2ccccc2cc1C(=O)NC1CCCCCC1 | 45% | ? | 12% | 56* | 2% | 123*
CN(CCCC(=O)N1CCCC(C(N)=O)C1)S(=O)(=O)c1ccc(F)cc1 (stereo not drawn) | -14% | -5% | 2% | 4 | 0% | -13

Bioassay records deposited in PubChem by National Center for Advancing Translational Sciences (NCATS).
